# Screening data (PubChem)
# hgDAF-12 ag – agonists of H. glycines DAF-12 nuclear receptor; HEK293 GAL4-hgDAF12 UAS-luciferase reporter, agonist luminescence; normalized to butyrate control; activation, % at 6.8 µM; 370,000 tested, 1.8% active;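 active = activation above a cutoff set at the mean of all screened compounds plus 3 SD, cut at about 10% in these data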;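 also: 0% = DMSO wells and 100% = sodium butyrate wells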
# ssDAF-12 act – activates DAF-12 receptor from parasite S. stercoralis; HEK293 ssDAF-12/GRIP1 lit1-tk-luc reporter, luminescence; % of 3 µM dafachronic acid response; activation, % at 6.8 µM; 370,000 tested, 1% active; AID 652126;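 active = activation above the mean over all tested compounds plus 3 SD, cut at about 0.9% in these data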;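 also: 0% = DMSO-only wells and 100% = 3 µM delta7-dafachronic acid wells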
# DAX1 inh-1 – NR0B1 (DAX1) inhibition; P51843; HEK293 Gal4-DAX1 luciferase reporter, luminescence; inhibition, % at 6.75 µM; 340,000 tested, 0.99% active; AID 504766;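 active = inhibition above the mean over all tested compounds plus 3 SD, cut at about 4.2% in these data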;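 also: 0% = DAX1-transfected cells with DMSO and 100% = empty-vector control cells with DMSO; inhibition shows as a rise in luminescence from relieved DAX1 repression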
# Target sequence (P51843 207-470 limits assumed): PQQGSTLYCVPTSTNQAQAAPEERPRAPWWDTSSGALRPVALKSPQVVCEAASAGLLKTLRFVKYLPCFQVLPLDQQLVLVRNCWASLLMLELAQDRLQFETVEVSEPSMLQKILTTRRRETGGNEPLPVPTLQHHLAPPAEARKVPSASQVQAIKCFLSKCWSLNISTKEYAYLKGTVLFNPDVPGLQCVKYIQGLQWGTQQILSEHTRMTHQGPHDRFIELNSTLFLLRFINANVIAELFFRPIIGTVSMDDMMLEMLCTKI
# hcDAF12 agonist – activators of H. contortus DAF-12 nuclear receptor; HEK293 hcDAF-12 lit1-tk-luc reporter, luminescence; 0% DMSO, 100% Δ7-dafachronic acid; activation, % at 6.8 µM; 370,000 tested, 1.4% active;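 active = activation above the mean of all tested compounds plus 3 SD, cut at about 5.5% in these data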;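 also: 100% = response to 3 µM Δ7-dafachronic acid high control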
# DAX1 inh-2 – DAX1 (NR0B1) inhibition, primary screen | 370,000 tested, 1.1% active | inhibition, % at 6.8 µM | HEK293T StAR-luciferase reporter, SF-1/DAX-1 repression relief;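 active = inhibition above the mean over all tested compounds plus 3 SD, cut at about 3.6% in these data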;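 also: 0% = DAX-1 cells with DMSO and 100% = cells lacking DAX-1 with DMSO; higher inhibition means more luminescence from relief of DAX-1 repression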
# FXN GAA850 act – increases GAA850 frataxin promoter reporter activity | HEK293 lucGAA850 FXN promoter luciferase reporter, 24 h; percent of 10 µM SAHA response | activation, % at 6 µM | 360,000 tested, 0.56% active | AID 540364;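 active = activation above the average of all compounds screened plus 3 SD, cutoff fixed separately per campaign, cut at about 7.5% in these data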;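 also: 0% = DMSO wells and 100% = 10 µM SAHA wells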
# LXR ag – LXR-beta agonism as hcDAF-12 counter-screen. shares compounds with hcDAF12 agonist. HEK293 Gal4-LXR tk-luc reporter, luminescence, 24 h; normalized: DMSO 0%, positive control 100%. activation, % at 6.8 µM. 3,400 tested, under 10 active. AID 743027;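 active = mean percent activation of the reporter above a cutoff set as the average over tested compounds plus their standard deviation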
# hcDAF12 conf – confirmation of H. contortus DAF-12 agonists; shares compounds with hcDAF12 agonist; HEK293 hcDAF-12 lit1-tk-luc reporter, luminescence; % of Δ7-dafachronic acid response; activation, % at 6.8 µM; 3,400 tested, 61% active;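 active = mean activation across triplicate tests above the threshold derived from the earlier primary screen, cut at about 5.5% in these data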;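 also: 0% = DMSO only wells and 100% = 3 µM Δ7-dafachronic acid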
# hgDAF12 ag – hgDAF-12 agonism, confirmation assay | shares compounds with hgDAF-12 ag | AID 743050 | 3,300 tested, 80% active | activation, % at 6.8 µM | HEK293 GAL4-hgDAF12 luciferase reporter, agonist mode; percent of butyrate response;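 active = mean activation over triplicate wells above the hit cutoff derived from the earlier primary screen, cut at about 11% in these data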;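 also: 0% = DMSO low control and 100% = 2 mM sodium butyrate high control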
# LXR ag 2 – activates human LXR-beta, counter-screen for DAF-12 agonists. activation, % at 6.8 µM. 3,300 tested, under 10 active. shares compounds with hgDAF-12 ag. HEK293 Gal4-LXR luciferase reporter, 24 h;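 active = mean activation of the triplicate above a set limit carried over from the primary screen, none filed active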
# * marks the source's active call; other numbers are inactive results; . = not tested or not shown. Compounds with a hit are over-represented: about 4.5% of the library has one in this group of screens.
SMILES,hgDAF-12 ag,ssDAF-12 act,DAX1 inh-1,hcDAF12 agonist,DAX1 inh-2,FXN GAA850 act,LXR ag,hcDAF12 conf,hgDAF12 ag,LXR ag 2
Cc1ccc(-c2cc(C(=O)NCCCN3CCOCC3)no2)cc1,-9,-2,-2,-5,-2,-9,.,.,.,.
CCCCCCC(=O)n1ccc2ccc(-c3ccc4ccn(Cc5ccc(OC)cc5)c4c3)cc21,2,-1,.,-2,-1,.,.,.,.,.
COc1ccc(-c2cc3cccc(OC)c3oc2=O)cc1,16*,0,-1,7.3*,3,5,2,7.8*,24*,1
Cc1cc(N/C=C/C(=O)c2ccccc2)ccc1Br,14*,2.8*,1,9.8*,3,2,2,18*,24*,1
CCOn1c(=O)c(-c2cc3ccccc3o2)[n+]([O-])c2ccccc21,.,.,1,.,.,2,.,.,.,.
COC(=O)[C@]12C[C@H](CC(=O)N3CCSCC3)C(=O)N(CCC3=CCCCC3)C1=C[C@H](C1CCCC1)O[C@@H]2C,8,-2,.,-1,-1,.,.,.,.,.
Clc1ccsc1-c1csc(-c2cccnc2)n1,8,1,1,5,0,1,.,.,.,.
O=C(Nc1ccc2ccccc2n1)c1ccccc1,20*,1.1*,4,13*,2,1,2,12*,21*,1
Oc1c(-c2cc(-c3ccco3)[nH]n2)ccc2ccccc12,20*,2.6*,4,13*,3.6*,3,2,15*,25*,1
Cc1cc2nnc(SCC(=O)NCC(c3ccccc3)N(C)C)n2c2ccccc12 (configuration not stated),1,-1,0,0,1,-1,.,.,.,.
Cc1nc(NC(=O)c2cc3ccccc3o2)sc1C,14*,0,-1,10*,2,0,2,8.1*,17*,1
Cc1cccc(C(=O)n2c(=S)nc3cc(C)ccn32)c1,16*,1,4.6*,6.6*,3.7*,-4,1,6.6*,13*,1
Cc1csc(NC(=O)c2cnc3ccccc3n2)n1,16*,2.1*,-1,15*,2,2,1,14*,18*,1
Cc1ccc(-c2nc(-c3nccc4ccccc34)oc2-c2ccccc2)cc1,17*,1,4,7.7*,3,2,1,9.5*,16*,1
Cc1ccc2cc(NC(=O)c3cccc(F)c3)ccc2n1,15*,0,3,8.2*,3,3,1,4,20*,1
CC(C1=CCCCC1)c1cnn(C)c1 (configuration not stated),-4,-2,.,-1,0,.,.,.,.,.
O=C(Nc1cccc(F)c1)c1ccc2ncsc2c1,.,.,3,.,.,5,.,.,.,.
Cc1nc(NC(=S)NC(=O)c2ccccc2)sc1C,14*,0,5.3*,8.0*,1,6,1,15*,14*,1
O=C(Nc1ccccc1O)c1c(O)c2c([nH]c1=O)CCCC2,19*,1.5*,5.0*,8.0*,3,7,1,6.9*,16*,1
CCOC(=O)C1=C(C)N(C)C(=O)NC1c1cc2c(cc1[N+](=O)[O-])OCO2 (configuration not stated),0,-1,3,-1,0,0,.,.,.,.
COc1ccc(C(F)(F)F)cc1NC(=O)C(OC(=O)CNC(=O)c1ccccc1)c1ccccc1 (configuration not stated),-1,-1,.,-2,.,.,.,.,.,.
COC(=O)c1cc(S(=O)(=O)NCc2ccccc2OC)cn1C,-2,-1,1,1,0,0,.,.,.,.
c1ccc(Nc2scc(-c3ccccc3)[n+]2Cc2ccco2)cc1,14*,0,5.1*,7.3*,3,4,1,4,16*,1
